From PubChem BioAssay AID463173 (ICCB-Longwood Screening Facility, Harvard Medical School, 2010)
Out of some 52,000 compounds screened, about 4,300 (8.3%) were called active. This is one part of a sample in which actives are shown more often than they occur. A number with no mark means an inactive call. Cut-off read from the data, not from the text of the source: active = survival mostly below about 52% (no sharp cut-off); inactive = mostly above about 56%.

The compounds below were run on DeltatarO mutant (assay: S. aureus survival, RN4220 and DeltatarO strains – OD600, teichoic acid synthesis inhibitors, primary screen (AID 463173)). Details: S. aureus RN4220 wild type/DeltatarO growth, OD600, 18 h, hits give low values, screened at 18.75 µg/mL (by protocol).

SMILES	survival
Cc1ccc(C)c(Cn2c(SCC(=O)NCc3ccccc3)nc3ccccc32)c1	73%
CCNc1cc(N2CCN(C3CCCCC3)CC2)c2noc3c2c1C(=O)c1ccccc1-3	73%
Cc1ccccc1C(=O)Nc1ccc2nc(SCC(=O)N3CCc4ccccc43)sc2c1	106%
CCOC(=O)c1ccc(NC(=O)NCCOCCn2c(=O)oc3ccccc32)cc1	77%
COc1ccc(Cl)cc1NC(=O)c1ccc2c(c1)CCN2S(C)(=O)=O	81%
CCc1ccc(OCCSc2nc3ccccc3n2CC(=O)N2CCCCC2)cc1	40% (active)
Cc1c(Cl)cccc1-n1ncc(C(=O)N2CCOCC2)c1C1CCN(C(=O)OC(C)(C)C)CC1	103%
CCCCN(C)c1nc2c(S(=O)(=O)c3ccc(CC)cc3)nnn2c2ccc(Cl)cc12	76%
COc1ccc(-c2cc(C(F)F)n3ncc(C(=O)Nc4cc(C)on4)c3n2)cc1	85%
COc1cc(C(=O)Oc2c(Sc3ccc(C)cc3)c(C)nn2-c2ccccc2)cc(OC)c1OC	109%
COc1ccc(N(Cc2cccs2)C(=O)COc2cc(C)c(Cl)c(C)c2)cc1	65%
COc1ccc(-c2nnc3n2N(C(C)=O)C(c2ccc(Cl)c(Cl)c2)=C(C(C)=O)S3)cc1	20% (active)
COc1cc(C2CC(=O)N(c3ccc(C)c(Cl)c3)C3=C2C(=O)OC3)cc(OC)c1OC (stereo not given)	72%
O=C(Nc1c(C(=O)Nc2cccc(C(F)(F)F)c2)oc2ccccc12)c1cc(=O)c2ccccc2o1	78%
Cc1ccc(C(=O)N2CCCCC2)cc1NC(=O)c1nsc2ccccc12	-4% (active)
CCCCn1c(=O)c2oc3ccccc3c2n(CC(=O)Nc2cc(C)ccc2C)c1=O	44% (active)
CCc1ccccc1NC(=O)CN1CCCN(Cc2cc(C)ccc2C)S1(=O)=O	94%
O=C(O)c1cc(-n2c(/C=C\c3ccc(F)cc3)nc3ccccc3c2=O)ccc1Cl	94%
O=c1oc2ccccc2c(N2CCN(c3ccc(F)cc3)CC2)c1CN1CCCC1	100%
O=C(Nc1cccc(Cl)c1Cl)c1cc2nc(-c3ccc(Cl)cc3)cc(C(F)(F)F)n2n1	93%
COc1ccc(C2c3cc(OC)c(OC)cc3CC(=O)N2c2ccc(C)c(F)c2)cc1 (stereo not given)	79%
Cc1cccc(OCC(=O)Nc2nonc2-c2ccc(Br)cc2)c1C	68%
Cc1ccc(Cn2c(CO)cnc2SCc2ccc(F)cc2)cc1	109%
Cc1ccccc1NS(=O)(=O)c1ccc2[nH]cc(C(=O)NC3CCCCC3)c(=O)c2c1	85%

SMILES	survival
CSc1ccc(CCNC(=O)c2cnc3c(C)cccn3c2=O)cc1	89%
Nc1nonc1-c1nc2ccccc2n1CC(=O)Nc1ccc(F)cc1	169%
Cc1ccc(-c2cc3c(n2-c2ccccc2F)CC(C)(C)CC3=O)cc1	101%
COc1ccc(-c2nn[nH]n2)cc1	105%
COc1ccc(NC(=O)CN(c2ccccc2OC)S(C)(=O)=O)c(OC)c1	75%
Cc1ccc(Cn2c(=O)n(Cc3ccccc3Cl)c(=O)c3cccnc32)cc1	69%
CCc1nc(C)cn1S(=O)(=O)c1ccc(Cl)c(Cl)c1OC	71%
Cc1ccc(S(=O)(=O)Cn2nnnc2CN2CCC(Cc3ccccc3)CC2)cc1	100%
COc1ccc(CCN2C(=O)c3oc4cc(C)cc(C)c4c(=O)c3C2c2ccc(F)cc2)cc1OC (stereo not given)	56%
COc1ccc(CNc2oc(-c3ccc(COc4ccc(Cl)cc4)o3)nc2C#N)cc1	97%
COc1ccc(N2CCN(c3ccc(-c4nc(-c5cccc(C)c5)no4)cc3[N+](=O)[O-])CC2)cc1	75%
CN(c1ccccc1)S(=O)(=O)c1nnc(NC(=O)C2CCCCC2)s1	65%
COc1cc(C(=O)NC(c2ccc(Cl)cc2)c2cc(Cl)c3cccnc3c2O)cc(OC)c1OC (stereo not given)	85%
Cc1csc2nc(COC(=O)c3cccc(NC(=O)c4cccc(Cl)c4)c3)cc(=O)n12	17% (active)
O=C(CSc1nc2ccccc2nc1Cc1ccc(Cl)cc1)NCCc1ccccc1	69%
COc1ccccc1-c1nc2cc(NC(=O)c3ccccc3Cl)ccc2o1	61%
CC(C)CCNC(=O)Nc1ccc2c(c1)N(C)C(=O)c1ccccc1S2	89%
CC(C)(C)OC(=O)N1CCC(c2c(C(=O)N3CCN(c4ncccn4)CC3)cnn2-c2ccc(F)cc2F)CC1	6% (active)
O=C(c1cc(-c2ccc(O)cc2)on1)N1CCN(c2ccccc2)CC1	96%
CCOC(=O)c1cnc2c(CC)cccc2c1NCCO	95%
CCOCCc1nn2c(=O)cc(COC(=O)Cc3ccccc3)nc2s1	17% (active)
Cc1cc(C)cc(NC(=O)C(=O)NCC(c2ccc3c(c2)OCO3)N2CCOCC2)c1 (stereo not given)	107%
Cc1cc(C)cc(Nc2sc(C(=O)c3ccccc3)c(N)c2S(=O)(=O)c2ccccc2)c1	101%
CC(C)(C)C1CCc2c(sc(NC(=O)Cn3nnc(-c4ccccc4F)n3)c2C#N)C1 (stereo not given)	66%

SMILES	survival
O=C(O)CN1C(=O)/C(=c2\sc3nc4ccccc4n3c2=O)c2ccccc21	81%
COc1ccc(CCN2C(=O)c3[nH]nc(-c4ccccc4O)c3C2c2cccc(OC)c2)cc1 (stereo not given)	66%
CC1CN(C(=O)N2CCC(C(=O)NCCC3=CCCCC3)CC2)c2cc(Cl)ccc2O1 (stereo not given)	65%
CCOC(=O)c1cnc2c(C)cc(C)cc2c1Nc1ccccc1OCC	-1% (active)
Nc1nonc1-c1nc2ccccc2n1Cc1c(Cl)cccc1Cl	50%
CCOC(=O)CN(Cc1ccccc1)C(C(=O)NC1CCCCC1)c1ccccc1 (stereo not given)	-1% (active)
Cc1ccc(Nc2ccc(N3CCN(C(=O)c4cccc([N+](=O)[O-])c4)CC3)nn2)cc1	85%
COc1ccc(OC)c(-c2noc(N3CCN(c4ccc(Cl)cc4)CC3)n2)c1	88%
CSc1ncc(Cl)c(C(=O)Nc2ccc(S(=O)(=O)N3CCCC(C)C3)cc2)n1 (stereo not given)	79%
CCOc1cccc(C2Oc3nc(SC)nnc3-c3ccccc3N2C(C)=O)c1OC (stereo not given)	59%
O=C(NC1CCCCC1)c1ccc(Cn2c(SCc3ccc(F)cc3)nc3cccnc32)cc1	32% (active)
COCCNC(=O)CCCn1c(SCC(=O)c2ccc(Br)cc2)nc2c(sc3ccccc32)c1=O	68%
COc1ccc(-c2nc(S(=O)(=O)c3ccccc3)c(N3CCC(C)CC3)o2)cc1	74%
CCCNC(=O)c1c(NC(=O)c2ccccc2)sc2c1CCC(C(C)(C)C)C2 (stereo not given)	9% (active)
COC(=O)c1oc2ccc(Cl)cc2c1C	65%
Cc1ccc(-c2nc3ccccc3[nH]2)cc1NC(=O)COc1ccccc1[N+](=O)[O-]	60%
CCc1ccc(Sc2cc(C(=O)O)c3ccccc3n2)cc1	78%
Cc1cccc(CNS(=O)(=O)c2ccc(-c3cnc(C4CC4)o3)cc2)c1	52% (active)
CCc1ccccc1NC(=O)N1CCN(c2cc(-c3noc(C)n3)ccc2C)CC1	134%
CCOC(=O)c1noc2ncn(CC(=O)Nc3ccc(F)cc3Cl)c(=O)c12	-5% (active)
O=C(NCCc1nc2ccccc2n1CCOc1ccc(Cl)cc1)C1CCCCC1	36% (active)
COC(=O)c1sc2cccc(F)c2c1S(=O)(=O)N1CCN(c2ccc(F)cc2)CC1	81%
